Assay results reported in PubChem BioAssay (NCATS).
Results filed as inconclusive are left out. A call without a number means that no potency is given here. The source made the active and inactive calls. The call rests on the fitted dose curve; in most records, active means well fitted inhibition curve with a large enough effect; inconclusive means small, poorly fitted or top-dose-only effect; inactive means flat fitted curve, though single readings scatter.

tested on: GB4; assay: qHTS profiling for inhibitors of Plasmodium falciparum proliferation (AID 504749); further: nearly all actives have a fitted effect of over 60% in size; details: P. falciparum in erythrocytes, SYBR Green DNA, 72 h; series mostly up to 28.7 µM
Method in brief: (§1)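 Three-day growth assay of blood-stage parasites in erythrocytes (0.3% parasitemia, 2.5% hematocrit) at 37 C, 5% CO2, quantified by SYBR Green DNA staining after overnight detergent lysis.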
Potency means the concentration at half of the fitted maximal effect.

Compound | Potency
O=C(CN1CCN(Cc2ccc3c(c2)OCO3)CC1)N1c2ccccc2Sc2ccccc21 | 12 µM (active)
CCC(CC)(CC(=O)Nc1cccc(/C=C/c2nc(C3CCC3)cs2)c1)C(=O)O | inactive
C#C[C@]1(OC(C)=O)CC[C@H]2[C@@H]3CCC4=C/C(=N/O)CC[C@@H]4[C@H]3CC[C@@]21CC | inactive
CCOC(=O)Nc1ccc2c(c1)N(C(=O)CCN1CCOCC1)c1ccccc1S2 | inactive
Cc1cc2c(OCC(CNC(C)(C)C)OC(=O)c3ccccc3)cccc2[nH]1 (stereo not drawn) | 10.7 µM (active)
CCc1ccc(C(=O)C(C)CN2CCCCC2)cc1 (stereo not drawn) | inactive
CN(C)CCN1C(=O)c2ccccc2N(C)c2ccccc21 | 9.53 µM (active)
CC(=O)NCCCCCC(=O)O | inactive
CCNC(=O)NCc1cccc(Cl)c1 | inactive
OC[C@H]1O[C@@H]2O[C@H]3[C@H](O)[C@@H](O)[C@@H](O[C@H]4[C@H](O)[C@@H](O)[C@@H](O[C@H]5[C@H](O)[C@@H](O)[C@@H](O[C@H]6[C@H](O)[C@@H](O)[C@@H](O[C@H]7[C@H](O)[C@@H](O)[C@@H](O[C@H]8[C@H](O)[C@@H](O)[C@@H](O[C@H]1[C@H](O)[C@H]2O)O[C@@H]8CO)O[C@@H]7CO)O[C@@H]6CO)O[C@@H]5CO)O[C@@H]4CO)O[C@@H]3CO | inactive

tested on: HB3; assay: as above; details: P. falciparum in erythrocytes, SYBR Green DNA, 72 h; series mostly up to 28.7 µM
Method in brief: as §1

Compound | Potency
CCC(CC)(CC(=O)Nc1cccc(/C=C/c2nc(C3CCC3)cs2)c1)C(=O)O | inactive
COc1ccc(C(=O)c2ccccc2)c(O)c1 | 10 µM (active)
C#C[C@]1(OC(C)=O)CC[C@H]2[C@@H]3CCC4=C/C(=N/O)CC[C@@H]4[C@H]3CC[C@@]21CC | inactive
CN1CCC(OC(c2ccccc2)c2ccccc2)CC1 | inactive
Cc1cccc(C)c1NC(=O)CN1CCCCCC1 | inactive
CCOC(=O)Nc1ccc2c(c1)N(C(=O)CCN1CCOCC1)c1ccccc1S2 | inactive
CCc1ccc(C(=O)C(C)CN2CCCCC2)cc1 (stereo not drawn) | inactive
CCC(C(=O)OCCOCCN(CC)CC)c1ccccc1 (stereo not drawn) | inactive
CN(C)CCN1C(=O)c2ccccc2N(C)c2ccccc21 | inactive
Oc1ccc(Cl)cc1Cc1cc(Cl)ccc1O | inactive
CC(=O)NCCCCCC(=O)O | inactive
O=C(NC1CCN(CCc2c[nH]c3ccccc23)CC1)c1ccccc1 | inactive
CCOc1ccccc1OCCN[C@H](C)Cc1ccc(OC)c(S(N)(=O)=O)c1 | inactive
CCN(CC)CCOC(=O)C1(c2ccccc2)CCCC1 | inactive
NC(=O)C1(N2CCCCC2)CCN(CCCC(=O)c2ccc(F)cc2)CC1 | inactive
CN(C)CCOC(c1ccc(Cl)cc1)c1ccccn1 (stereo not drawn) | inactive
Cc1ncc(CO)c(C=O)c1O | inactive
COc1cc([C@H]2Oc3cc([C@H]4Oc5cc(O)cc(O)c5C(=O)[C@@H]4O)ccc3O[C@@H]2CO)ccc1O | inactive
CO[C@]12C[C@@H](COC(=O)c3cncc(Br)c3)CN(C)[C@@H]1Cc1cn(C)c3cccc2c13 | inactive
COc1ccc(C(=O)c2ccccc2O)c(O)c1 | inactive
CN1CCN(C2=Nc3ccccc3Sc3ccc(Cl)cc32)CC1 | inactive
CCNC(=O)NCc1cccc(Cl)c1 | inactive
O=C(O)CCc1nc2ccccc2[nH]1 | 0.0089 µM (active)
O=[N+]([O-])c1cccc(S(=O)(=O)NCCNS(=O)(=O)c2cccc([N+](=O)[O-])c2)c1 | inactive
O=S(c1cc(Cl)cc(Cl)c1O)c1cc(Cl)cc(Cl)c1O | 0.0032 µM (active)
NCc1ccccc1Sc1ccccc1CO | inactive
OC[C@H]1O[C@@H]2O[C@H]3[C@H](O)[C@@H](O)[C@@H](O[C@H]4[C@H](O)[C@@H](O)[C@@H](O[C@H]5[C@H](O)[C@@H](O)[C@@H](O[C@H]6[C@H](O)[C@@H](O)[C@@H](O[C@H]7[C@H](O)[C@@H](O)[C@@H](O[C@H]8[C@H](O)[C@@H](O)[C@@H](O[C@H]1[C@H](O)[C@H]2O)O[C@@H]8CO)O[C@@H]7CO)O[C@@H]6CO)O[C@@H]5CO)O[C@@H]4CO)O[C@@H]3CO | inactive
CC(C)=CCOc1ccc(/C=C/C(=O)c2ccc(OCC=C(C)C)cc2OCC(=O)O)cc1 | inactive
CN1CCN(C2=Nc3cc(F)ccc3Cc3ccccc32)CC1 | inactive

tested on: ICS; assay: as above; details: P. falciparum in erythrocytes, SYBR Green DNA, 72 h; series mostly up to 28.7 µM
Method in brief: as §1

Compound | Potency
O=C(CN1CCN(Cc2ccc3c(c2)OCO3)CC1)N1c2ccccc2Sc2ccccc21 | 10 µM (active)
COc1ccc(C(=O)c2ccccc2)c(O)c1 | 2.82 µM (active)
COc1cc(O)c(C(=O)c2ccccc2)cc1S(=O)(=O)O | 3.55 µM (active)
C#C[C@]1(OC(C)=O)CC[C@H]2[C@@H]3CCC4=C/C(=N/O)CC[C@@H]4[C@H]3CC[C@@]21CC | inactive
Cc1cccc(C)c1NC(=O)CN1CCCCCC1 | inactive
CCOC(=O)Nc1ccc2c(c1)N(C(=O)CCN1CCOCC1)c1ccccc1S2 | inactive
Cc1cc2c(OCC(CNC(C)(C)C)OC(=O)c3ccccc3)cccc2[nH]1 (stereo not drawn) | 8.91 µM (active)
CCc1ccc(C(=O)C(C)CN2CCCCC2)cc1 (stereo not drawn) | inactive
CCC(C(=O)OCCOCCN(CC)CC)c1ccccc1 (stereo not drawn) | inactive
CN(C)CCN1C(=O)c2ccccc2N(C)c2ccccc21 | inactive
CC(=O)NCCCCCC(=O)O | inactive
O=C(NC1CCN(CCc2c[nH]c3ccccc23)CC1)c1ccccc1 | 8.91 µM (active)
CCOc1ccccc1OCCN[C@H](C)Cc1ccc(OC)c(S(N)(=O)=O)c1 | inactive
NC(=O)C1(N2CCCCC2)CCN(CCCC(=O)c2ccc(F)cc2)CC1 | inactive
Cc1ncc(CO)c(C=O)c1O | inactive
COc1cc([C@H]2Oc3cc([C@H]4Oc5cc(O)cc(O)c5C(=O)[C@@H]4O)ccc3O[C@@H]2CO)ccc1O | 8.91 µM (active)
COc1ccc(C(=O)c2ccccc2O)c(O)c1 | 2.51 µM (active)
CN1CCN(C2=Nc3ccccc3Sc3ccc(Cl)cc32)CC1 | 11.2 µM (active)
Cc1ccc2c(Br)cc(Br)c(O)c2n1 | 11.2 µM (active)
O=C(O)CCc1nc2ccccc2[nH]1 | inactive
O=S(c1cc(Cl)cc(Cl)c1O)c1cc(Cl)cc(Cl)c1O | inactive
NCc1ccccc1Sc1ccccc1CO | 8.91 µM (active)
OC[C@H]1O[C@@H]2O[C@H]3[C@H](O)[C@@H](O)[C@@H](O[C@H]4[C@H](O)[C@@H](O)[C@@H](O[C@H]5[C@H](O)[C@@H](O)[C@@H](O[C@H]6[C@H](O)[C@@H](O)[C@@H](O[C@H]7[C@H](O)[C@@H](O)[C@@H](O[C@H]8[C@H](O)[C@@H](O)[C@@H](O[C@H]1[C@H](O)[C@H]2O)O[C@@H]8CO)O[C@@H]7CO)O[C@@H]6CO)O[C@@H]5CO)O[C@@H]4CO)O[C@@H]3CO | inactive
CC(=O)O[C@]1(C(C)=O)CC[C@H]2[C@@H]3C=C(Cl)C4=CC(=O)CC[C@]4(C)[C@H]3CC[C@@]21C | 10 µM (active)
